The record followed here is PubChem BioAssay (EPA / NIEHS).

Assay [1] is described as follows: ACEA_ER_80hr: ACEA Biosciences xCELLigence Real-Time Cell Analysis on Estrogen Receptor Agonism for Proliferation (AID 2282667; active = hit-call score of the fitted dose curve at least 0.9, where 1 is the maximum). As to conditions: T47D proliferation, impedance (xCELLigence), 80 h. The essentials: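 Real-time electrical impedance tracked growth of the human breast line T47D, with the 80 h post-dosing value used. Dosing spanned eight 1:4 steps down from a 100 uM final top concentration, run in duplicate.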

The nature of assay [2]: ATG_CRE_CIS: Attagene CIS-FACTORIAL HepG2 Assay for human cAMP Responsive Element (CRE) binding protein 3 (AID 2282926). As to conditions: HepG2 CRE cis-reporter, Attagene multiplexed mRNA; actives raise or lower the signal. The procedure, abridged: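 Assay format: transient reporter transfection of HepG2, 24 h treatment, total RNA isolation with DNase I step. Reporter abundance read by fluorescence after PCR and capillary separation; DMSO-normalised gain or loss fitting.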

Assay [3] concerns the target CCAAT/enhancer-binding protein beta (Homo sapiens) (UniProt P17676). Briefly: ATG_C_EBP_CIS: Attagene CIS-FACTORIAL HepG2 Assay for human CCAAT/Enhancer Binding Protein (C/EBP) beta (AID 2282927). As to conditions: HepG2 Attagene cis-factorial transcription factor reporter; actives raise or lower the signal. The essentials:
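HepG2, transient MRTU transfection, 24 h treatment. RT-PCR plus CE fluorescence; DMSO negative control, bidirectional fit.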

Assay [4] is described as follows: ATG_CMV_CIS: Attagene CIS-FACTORIAL HepG2 Assay for human CMV (Internal Marker) (AID 2282928).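 Also: endpoint acts as a background internal control marker rather than a target.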 As to conditions: HepG2 CMV promoter reporter, transcription factor profiling; actives raise or lower the signal. The essentials:
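Reporter transcripts from transfected HepG2 cells are isolated after 24 h of chemical dosing, reverse-transcribed and amplified. Fragments labeled with 6-FAM are cut with HpaI and quantified by capillary electrophoresis; DMSO defines baseline.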

Assay [5] can be described thus: ATG_DR4_LXR_CIS: Attagene CIS-FACTORIAL HepG2 Assay for human Liver X Receptor (LXR), DR4 submotif (AID 2282929). As to conditions: HepG2 Attagene DR4 cis-reporter, mRNA transcription; actives raise or lower the signal. The essentials: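 Fluorescence intensity of labelled reporter cDNA fragments, separated by capillary electrophoresis, gives the signal. HepG2 cells bearing cis-regulated reporter constructs were treated 24 h; activity fitted bidirectionally relative to DMSO negative control.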

Assay [6] addresses Aryl hydrocarbon receptor (Homo sapiens) (UniProt P35869). Description: ATG_Ahr_CIS: Attagene CIS-FACTORIAL HepG2 Assay for human Aryl Hydrocarbon Receptor (Ahr) (AID 2282930). As to conditions: HepG2 AhR cis-factorial reporter transcription; actives raise or lower the signal. The procedure, abridged: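 Endogenous factor activity is tracked through cis-promoter reporter units transfected into HepG2 cells. Transcript levels at 24 h are read by fluorescent RT-PCR and capillary electrophoresis, with activity in either direction scored relative to DMSO.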

Assay [7] can be described thus: ATG_AP_1_CIS: Attagene CIS-FACTORIAL HepG2 Assay for human Activator Protein 1 (AP-1) (AID 2282931). As to conditions: HepG2 Attagene cis-factorial AP-1 reporter mRNA; actives raise or lower the signal. The essentials: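 Multiplexed HepG2 reporter assay, 24 h dosing. mRNA induction detected by RT-PCR plus capillary electrophoresis. Activity fitted in both directions against DMSO.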

A short description of assay [8]: ATG_AP_2_CIS: Attagene CIS-FACTORIAL HepG2 Assay for human Activator Protein 2 (AP-2) (AID 2282932). As to conditions: HepG2 AP-2 cis-reporter, Attagene transcription factor profiling; actives raise or lower the signal. The procedure, abridged:
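Read-out: fluorescent reporter mRNA via RT-PCR and capillary electrophoresis, 24 h post-dose in transiently transfected HepG2. Endogenous factors drive cis-promoter reporters; gain or loss of signal fitted bidirectionally against DMSO.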

Assay [9] can be described thus: ATG_BRE_CIS: Attagene CIS-FACTORIAL HepG2 Assay for human Bone Morphogenetic Protein (BMP) Response Element (BRE) (AID 2282933). As to conditions: HepG2 BMP response element reporter, Attagene transcription factor profiling; actives raise or lower the signal. The procedure, abridged:
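Endogenous transcription factor activity at a BMP response element was monitored in transfected HepG2 cells 24 h after dosing. Fluorescent RT-PCR products were resolved by capillary electrophoresis, and activity was fitted in both directions versus DMSO.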

Assay [10] addresses Retinoic acid receptor alpha (Homo sapiens) (UniProt P10276). Briefly: ATG_DR5_RAR_CIS: Attagene CIS-FACTORIAL HepG2 Assay for human Retinoic Acid Receptor Alpha (RARE), DR5 submotif (AID 2282934). As to conditions: HepG2 Attagene cis-factorial RARE DR5 reporter, mRNA; actives raise or lower the signal. The essentials: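 After 24 h of chemical exposure, transiently transfected HepG2 cells were lysed for total RNA; the DR5-regulated reporter transcript was quantified via RT-PCR and capillary electrophoresis, with activity fitted bidirectionally against DMSO.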

Assay [11] has as its target Transcription factor E2F1 (Homo sapiens) (UniProt Q01094). Briefly: ATG_E2F_CIS: Attagene CIS-FACTORIAL HepG2 Assay for human E2F Transcription Factor 1 (AID 2282935). As to conditions: HepG2 Attagene cis-reporter, E2F reporter RNA transcripts; actives raise or lower the signal. The procedure, abridged: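 Transient MRTU transfection of HepG2; 24 h compound exposure; RNA → oligo(dT) RT → PCR → FAM label → HpaI cut → CE fluorescence. Gain/loss of signal fit against DMSO.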

The nature of assay [12]: ATG_E_Box_CIS: Attagene CIS-FACTORIAL HepG2 Assay for human Enhancer Box (E-box) (AID 2282936). As to conditions: HepG2 E-box cis-reporter transcription, actives raise or lower the signal. The essentials:
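Transiently transfected HepG2, endogenous TF-driven reporters, 24 h dosing. Readout: RT-PCR plus capillary electrophoresis of fluorescent reporter fragments. Gain or loss of signal fitted bidirectionally against DMSO baseline.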

Assay [13] can be described thus: ATG_M_61_CIS: Attagene CIS-FACTORIAL HepG2 Assay for M61 Transcription Factor (Internal Marker) (AID 2282937). As to conditions: HepG2 Attagene CIS-FACTORIAL M61 internal marker reporter; actives raise or lower the signal. The procedure, abridged:
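Endogenous transcription factor activity in HepG2 is read through transiently transfected cis-element reporter units. After 24 h dosing, RNA undergoes reverse transcription, PCR and primer extension with 6-FAM before capillary electrophoresis; DMSO-referenced bidirectional fit.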

Assay [14] can be described thus: ATG_EGR_CIS: Attagene CIS-FACTORIAL HepG2 Assay for human Early Growth Response 1 (EGR1) (AID 2282938). As to conditions: HepG2 Attagene CIS-FACTORIAL EGR reporter mRNA; actives raise or lower the signal. The procedure, abridged: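 Activity is taken as induction or loss of reporter mRNA versus DMSO, fitted bidirectionally. Transcripts from cis-regulated reporter units in transiently transfected HepG2 were measured after 24 h by RT-PCR with capillary electrophoresis.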

Assay [15] can be described thus: ATG_M_19_CIS: Attagene CIS-FACTORIAL HepG2 Assay for M19 Transcription Factor (Internal Marker) (AID 2282939). As to conditions: HepG2 Attagene CIS-FACTORIAL M19 internal marker reporter; actives raise or lower the signal. The procedure, abridged:
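Background-control endpoint from a multiplexed HepG2 reporter panel. Cells carrying cis-regulated reporter constructs are treated 24 h, then reporter transcripts are amplified, fluorescently labelled and sized by capillary electrophoresis. DMSO defines baseline.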

Assay [16] can be described thus: ATG_ERE_CIS: Attagene CIS-FACTORIAL HepG2 Assay for Estrogen Response Element (ERE) (AID 2282940). As to conditions: HepG2 ERE cis-reporter, Attagene RNA transcript; actives raise or lower the signal. The essentials: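 Cells used were human hepatoma HepG2, transfected with multiple reporter transcription units under cis-regulatory promoters. Reporter mRNA, read 24 h post-dosing via fluorescent RT-PCR products on capillary electrophoresis, was fitted bidirectionally relative to DMSO.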

Assay [17] in a line: ATG_Ets_CIS: Attagene CIS-FACTORIAL HepG2 Assay for human Erythroblast Transformation Specific (ETS) (AID 2282941). As to conditions: HepG2 ETS cis-reporter transcription, actives raise or lower the signal. The essentials:
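Bidirectional fit versus DMSO of reporter mRNA signal, detected by RT-PCR and capillary electrophoresis in HepG2 cells transiently transfected with cis-element reporters and dosed 24 h.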

For assay [18], the target named is Hepatocyte nuclear factor 3-beta (Homo sapiens) (UniProt Q9Y261). Briefly: ATG_FoxA2_CIS: Attagene CIS-FACTORIAL HepG2 Assay for human Forkhead box A2 (FOXA2) (AID 2282942). As to conditions: HepG2 cis-reporter transcription factor activity, 24 h; actives raise or lower the signal. The procedure, abridged:
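Reporter transcript induction is measured by fluorescence after capillary electrophoresis of RT-PCR products from HepG2 cells exposed 24 h. Cis-regulated reporter units report endogenous factor activity; curves fitted both directions against DMSO.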

A short description of assay [19]: ATG_FoxO_CIS: Attagene CIS-FACTORIAL HepG2 Assay for human Forkhead box O (FoxO) (AID 2282943). As to conditions: HepG2 Attagene cis-reporter, FoxO element, mRNA; actives raise or lower the signal. The essentials: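 Transfected HepG2 reporter cells exposed to test chemical for 24 h; reporter RNA measured by reverse transcription, PCR and fluorescent capillary electrophoresis; curves fitted for increases and decreases against DMSO.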

The nature of assay [20]: ATG_GATA_CIS: Attagene CIS-FACTORIAL HepG2 Assay for human GATA Binding Protein (AID 2282944). As to conditions: HepG2 GATA cis-element reporter, Attagene multiplex mRNA; actives raise or lower the signal. The essentials: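 Endogenous transcription factor activity was captured through cis-promoter-driven reporters in transfected HepG2 cells. After 24 h exposure, reporter transcripts were quantified by RT-PCR with fluorescent capillary electrophoresis, and responses fitted both directions against DMSO.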

The structures appear in SMILES notation. Results filed as inconclusive are left out. Calls of active or inactive are those of the source. The calls were made as follows, unless noted: active = hit-call score of the fitted dose curve at least 0.9, where 1 is the maximum; inactive = score below 0.9.

Aryl hydrocarbon receptor (Homo sapiens), sequence (P35869 whole entry, looked up): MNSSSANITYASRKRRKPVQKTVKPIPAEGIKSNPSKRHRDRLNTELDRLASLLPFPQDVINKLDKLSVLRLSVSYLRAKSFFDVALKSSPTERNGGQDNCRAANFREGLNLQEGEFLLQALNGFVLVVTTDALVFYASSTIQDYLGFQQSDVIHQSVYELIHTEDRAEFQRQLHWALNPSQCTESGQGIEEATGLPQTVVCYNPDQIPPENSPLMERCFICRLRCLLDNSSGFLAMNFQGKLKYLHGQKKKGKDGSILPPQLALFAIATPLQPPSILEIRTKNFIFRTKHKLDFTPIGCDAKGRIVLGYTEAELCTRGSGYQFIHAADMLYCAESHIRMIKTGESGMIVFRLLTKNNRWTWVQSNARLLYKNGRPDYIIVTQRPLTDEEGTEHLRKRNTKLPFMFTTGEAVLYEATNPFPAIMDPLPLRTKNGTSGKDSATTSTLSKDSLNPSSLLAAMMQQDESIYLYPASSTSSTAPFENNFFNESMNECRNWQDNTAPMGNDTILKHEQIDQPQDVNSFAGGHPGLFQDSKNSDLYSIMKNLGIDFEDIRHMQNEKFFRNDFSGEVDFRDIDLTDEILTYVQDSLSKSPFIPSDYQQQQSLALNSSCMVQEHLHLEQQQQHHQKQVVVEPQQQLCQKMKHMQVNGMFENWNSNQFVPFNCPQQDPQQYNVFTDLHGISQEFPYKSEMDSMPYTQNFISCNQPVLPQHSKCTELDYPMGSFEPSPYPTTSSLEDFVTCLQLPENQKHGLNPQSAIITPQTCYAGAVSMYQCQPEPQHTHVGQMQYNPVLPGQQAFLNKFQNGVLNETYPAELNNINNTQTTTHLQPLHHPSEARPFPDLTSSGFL
Transcription factor E2F1 (Homo sapiens), sequence (Q01094 whole entry, looked up): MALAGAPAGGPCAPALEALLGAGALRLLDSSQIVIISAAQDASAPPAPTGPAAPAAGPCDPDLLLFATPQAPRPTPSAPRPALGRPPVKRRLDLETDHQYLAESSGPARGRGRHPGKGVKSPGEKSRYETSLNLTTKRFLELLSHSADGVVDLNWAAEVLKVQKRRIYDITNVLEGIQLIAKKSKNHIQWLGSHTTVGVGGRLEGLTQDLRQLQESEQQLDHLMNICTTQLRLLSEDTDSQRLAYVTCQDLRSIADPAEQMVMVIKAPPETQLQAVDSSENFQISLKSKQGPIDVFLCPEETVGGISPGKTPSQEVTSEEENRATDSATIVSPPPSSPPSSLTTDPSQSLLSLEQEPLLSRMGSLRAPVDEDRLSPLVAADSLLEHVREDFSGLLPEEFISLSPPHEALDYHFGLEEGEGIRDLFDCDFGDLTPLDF
Retinoic acid receptor alpha (Homo sapiens), sequence (P10276 whole entry, looked up): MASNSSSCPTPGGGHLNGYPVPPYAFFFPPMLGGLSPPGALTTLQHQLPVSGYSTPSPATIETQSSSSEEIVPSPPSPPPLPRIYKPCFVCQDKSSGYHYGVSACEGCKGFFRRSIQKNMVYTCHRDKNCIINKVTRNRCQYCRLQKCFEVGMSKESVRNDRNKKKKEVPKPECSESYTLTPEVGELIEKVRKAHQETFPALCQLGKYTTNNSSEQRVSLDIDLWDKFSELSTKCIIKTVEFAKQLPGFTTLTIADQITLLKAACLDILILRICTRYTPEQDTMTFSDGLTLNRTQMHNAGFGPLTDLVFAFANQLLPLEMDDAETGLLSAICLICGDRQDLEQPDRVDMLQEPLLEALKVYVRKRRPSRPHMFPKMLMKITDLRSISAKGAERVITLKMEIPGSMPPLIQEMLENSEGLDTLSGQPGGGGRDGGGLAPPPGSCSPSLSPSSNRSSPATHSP
Hepatocyte nuclear factor 3-beta (Homo sapiens), sequence (Q9Y261 whole entry, looked up): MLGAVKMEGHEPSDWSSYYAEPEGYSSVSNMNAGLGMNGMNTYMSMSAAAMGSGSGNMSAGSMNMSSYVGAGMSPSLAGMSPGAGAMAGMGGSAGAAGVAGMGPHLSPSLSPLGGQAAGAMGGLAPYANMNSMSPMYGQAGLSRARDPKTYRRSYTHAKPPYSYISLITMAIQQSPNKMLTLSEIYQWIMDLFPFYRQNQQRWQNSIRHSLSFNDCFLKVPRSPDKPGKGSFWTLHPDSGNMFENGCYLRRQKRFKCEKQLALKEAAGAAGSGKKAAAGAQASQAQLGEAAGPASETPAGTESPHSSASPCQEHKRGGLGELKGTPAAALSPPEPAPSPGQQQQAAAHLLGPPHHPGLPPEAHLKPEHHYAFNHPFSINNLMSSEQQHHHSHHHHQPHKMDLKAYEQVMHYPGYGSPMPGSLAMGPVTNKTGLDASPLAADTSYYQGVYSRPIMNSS
CCAAT/enhancer-binding protein beta (Homo sapiens), sequence (P17676 whole entry, looked up): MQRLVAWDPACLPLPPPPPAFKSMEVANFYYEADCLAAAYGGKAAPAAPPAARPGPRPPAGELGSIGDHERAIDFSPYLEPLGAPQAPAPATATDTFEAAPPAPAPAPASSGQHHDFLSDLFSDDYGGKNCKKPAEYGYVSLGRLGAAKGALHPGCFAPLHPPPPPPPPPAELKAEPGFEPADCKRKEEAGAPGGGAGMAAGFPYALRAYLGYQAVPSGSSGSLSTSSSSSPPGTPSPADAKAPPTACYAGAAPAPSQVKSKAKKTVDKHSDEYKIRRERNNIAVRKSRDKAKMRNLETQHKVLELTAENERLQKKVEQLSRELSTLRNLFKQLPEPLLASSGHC

A word on the AC50: it is the concentration giving half of the maximal activity seen. Take `C=CC(=O)OCC(C)OCC(C)OCC(C)OC(=O)C=C` (stereo not given): the compound was classed as inactive in assay [1], in assay [2], in assay [3], in assay [6], in assay [8] and in assay [9]. Besides, the call in assay [10], in assay [11], in assay [13], in assay [15], in assay [16] and in assay [18] was inactive. The outcome in [20] was inactive. Further, the AC50 in assay [4] is 77.1 µM (active); in assay [5] it was 68.8 µM (active); in assay [7], 73.4 µM (active); in assay [12] it was 68.6 µM (active); in assay [14], 79.7 µM (active); in [17] it was 60.1 µM (active). Further, the concentration at half-maximal activity (AC50) in assay [19] was 100 µM (active).

For the compound `O=C1CCCN1C1CCCCC1`, the result in assay [1], in assay [2], in assay [3], in assay [4], in assay [5] and in assay [6] was inactive. Besides, the result in assay [7], in [8], in assay [9], in assay [10], in assay [11] and in assay [12] was inactive. For the same compound, the compound was classed as inactive in assay [13], in [14], in assay [15], in [16], in [17] and in assay [18]. Besides, the result in assay [19] and in assay [20] was inactive.

Consider `CCCCCCO`, for which the outcome in assay [1], in assay [2], in assay [3], in assay [4], in assay [5] and in [6] was inactive. Also, the compound was classed as inactive in assay [7], in assay [8], in assay [9], in assay [10], in assay [11] and in assay [12]. The result in assay [13], in assay [14], in assay [15], in [16], in assay [17] and in assay [18] was inactive. In addition, the call in assay [19] and in assay [20] was inactive.

Regarding `Cc1c(C(=O)c2c[nH]n(C)c2=O)ccc(S(C)(=O)=O)c1C1=NOCC1`, the compound was classed as inactive in assay [1], in assay [2], in assay [3], in [4], in assay [5] and in assay [6]. Moreover, the compound was classed as inactive in assay [7], in assay [8], in [9], in [10], in assay [11] and in assay [12]. The call in assay [13], in assay [14], in assay [15], in assay [16], in assay [17] and in [18] was inactive. In addition, the result in assay [19] and in assay [20] was inactive.
